Among the data in PubChem BioAssay (Tox21) are outcome and Potency values, retold here.

Unmarked numbers belong to inactive results. Records with an inconclusive call do not appear. The source made the active and inactive calls. Unless noted, calls come from the whole dose curve; as a rule, active = well fitted curve in the direction sought with a large enough effect in the repeat runs; inconclusive = weak or mixed curves; inactive = no such curve, though single readings can be large; an effect the other way counts as inactive or inconclusive.

A short description of experiment [1]: qHTS assay to identify small molecule agonists of the sonic hedgehog signaling (Shh) pathway (AID 1259368; calls by dose curve;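 note: NIH/3T3-derived 3T3Gli1-Luc cells carrying a stable Gli1-driven firefly luciferase reporter; series mostly up to about 92 µM; nearly all actives have a fitted effect of over 15% in size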). The gist of the method:
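A Gli1 transcriptional response element controlled firefly luciferase in 3T3Gli1-Luc cells. Compounds and a positive control were added 4 hr after plating, and cells were incubated a further 24 hr at 37 C before luminescence detection.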
In general terms: In qHTS, concentration-response curves come from the screen itself.

Experiment [2] deals with Androgen receptor (Homo sapiens) (UniProt P10275). Nature of the experiment: qHTS assay to identify small molecule agonists of the androgen receptor (AR) signaling pathway in the presence of an antagonist (AID 1259381; calls by dose curve; note: nearly all actives have a fitted effect of over 15% in size; note: potency is the fitted concentration of half-maximal effect). In outline: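 Test compounds at 15 concentrations were incubated for 16hr with MDA-kb2 reporter cells in presence of 3.0uM nilutamide (final). Signal: ONE-Glo luciferase luminescence.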
Chain of Androgen receptor (Homo sapiens) (P10275 whole entry, looked up): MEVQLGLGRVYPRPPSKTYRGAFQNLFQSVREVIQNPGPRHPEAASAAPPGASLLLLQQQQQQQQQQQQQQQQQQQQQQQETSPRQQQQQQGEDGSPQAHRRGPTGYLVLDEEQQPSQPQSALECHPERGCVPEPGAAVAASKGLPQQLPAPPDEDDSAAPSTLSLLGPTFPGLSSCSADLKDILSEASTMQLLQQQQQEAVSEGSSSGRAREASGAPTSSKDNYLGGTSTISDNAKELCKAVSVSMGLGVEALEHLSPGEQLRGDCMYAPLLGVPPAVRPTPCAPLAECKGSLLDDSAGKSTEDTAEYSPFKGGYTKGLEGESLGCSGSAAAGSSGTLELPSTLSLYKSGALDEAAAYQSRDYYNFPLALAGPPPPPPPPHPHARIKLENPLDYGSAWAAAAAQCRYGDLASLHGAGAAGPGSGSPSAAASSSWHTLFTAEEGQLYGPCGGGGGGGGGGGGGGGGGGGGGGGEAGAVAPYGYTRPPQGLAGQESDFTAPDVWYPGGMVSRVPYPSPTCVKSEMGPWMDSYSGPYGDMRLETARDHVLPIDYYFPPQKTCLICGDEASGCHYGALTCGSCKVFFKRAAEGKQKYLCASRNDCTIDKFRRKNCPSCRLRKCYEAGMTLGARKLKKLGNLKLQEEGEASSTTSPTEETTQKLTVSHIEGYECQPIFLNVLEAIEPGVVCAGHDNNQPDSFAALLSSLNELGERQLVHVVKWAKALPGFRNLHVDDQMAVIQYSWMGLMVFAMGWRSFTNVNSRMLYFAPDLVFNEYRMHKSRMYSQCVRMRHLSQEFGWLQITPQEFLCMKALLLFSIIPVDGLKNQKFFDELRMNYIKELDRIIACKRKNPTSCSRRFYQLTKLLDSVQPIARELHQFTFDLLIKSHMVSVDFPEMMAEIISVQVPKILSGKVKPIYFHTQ

Experiment [3] can be described thus: qHTS assay to identify small molecule antagonists of the estrogen receptor beta (ER-beta) signaling pathway - cell viability counter screen (AID 1259382). Note: series mostly up to about 92 µM; nearly all actives have a fitted effect of over 55% in size. The gist of the method:
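In this multiplexed counter screen, cells were seeded at 2,000 per well in medium with 2% charcoal-stripped FBS and incubated 6 hr before compound and 1nM final E2 were added. Sixteen hours later, ATP-based luminescence reported viability.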

Experiment [4] addresses Estrogen receptor (Homo sapiens) (UniProt P03372). Nature of the experiment: qHTS assay to identify small molecule agonists of the estrogen receptor alpha (ER-alpha) signaling pathway in the presence of an antagonist (AID 1259383; calls by dose curve; note: top concentration of the series differs between compounds; nearly all actives have a fitted effect of over 15% in size). In outline: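 Stably transfected VM7Luc4E2 reporter cells, kept 5 days in charcoal-stripped serum, received ICI-182,780 at 10.0nM final before compound addition. Following 22hr incubation at 37C and 5% CO2, luciferase signal was read by luminescence.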

Experiment [5] in a line: qHTS assay to identify small molecule agonists or antagonists of the thyroid stimulating hormone receptor (TSHR) signaling pathway - wild type cell line counter screen (AID 1259384; calls by dose curve). The gist of the method: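 Wild-type HEK293 cells were plated 18 h at 37 C/5% CO2, pin-dosed with compound plus Ro20-1724 medium, held 30 min at room temperature, then given cAMP-d2 and anti-cAMP-cryptate; fluorescence was read after 1 h. Fifteen concentrations, triplicate.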

Experiment [6] concerns the target Thyrotropin receptor (Homo sapiens) (UniProt P16473). Nature of the experiment: qHTS assay to identify small molecule antagonists of the thyroid stimulating hormone receptor (TSHR) signaling pathway (AID 1259385; calls by dose curve; note: nearly all actives have a fitted effect of over 20% in size). In outline:
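TSHR-HEK293 cells were plated and held 18 h at 37C/5% CO2, then given compound plus Ro20-1724 and stimulated with TSH at 1.5 ng/mL final. After 30 min at room temperature, cAMP was detected with cAMP-d2/anti-cAMP-cryptate (1 h) by fluorescence.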

Experiment [7] can be described thus: qHTS assay to identify small molecule agonists of the estrogen receptor alpha (ER-alpha) signaling pathway in the presence of an antagonist - cell viability counter screen (AID 1259386).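 Note: series mostly up to about 92 µM; cells exposed to compounds for 22 h at 37 °C before the viability read; nearly all actives have a fitted effect of over 30% in size.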 The gist of the method: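 Viability counter screen using VM7Luc4E2 (full-length ER-alpha, four ERE-luciferase). The cells were treated with compounds alongside ICI-182,780 10.0nM for 22hr, and live-cell protease fluorescence was quantified with CellTiter-Fluor.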

Experiment [8] deals with Progesterone receptor (Homo sapiens) (UniProt P06401). Nature of the experiment: qHTS assay to identify small molecule agonists of the progesterone receptor (PR) signaling pathway (AID 1346784; calls by dose curve; note: nearly all actives have a fitted effect of over 30% in size; note: potency is the fitted concentration of half-maximal effect). The gist of the method:
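Fluorescence from LiveBLAzer B/G FRET substrate cleavage (2 hr, RT) reported PR activation in PR-UAS-bla HEK 293T cells treated 16 hr at 37C/5% CO2 with compounds; medium contained 2% charcoal-stripped FBS.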

The nature of experiment [9]: qHTS assay to identify small molecule antagonists of the progesterone receptor (PR) signaling pathway - cell viability counter screen (AID 1346798). Note: series mostly up to about 92 µM; nearly all actives have a fitted effect of over 50% in size. In outline:
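CellTiter-Glo luminescence; PR-UAS-bla HEK293T, 3,000 cells/well; compound + R5020, 16 hr, 37C/5% CO2; 30 min RT before read.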

The nature of experiment [10]: qHTS assay to identify small molecule antagonists of the TGF-beta/Smad signaling pathway - cell viability counter screen (AID 1346824). Note: nearly all actives have a fitted effect of over 50% in size. The gist of the method: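 SBE-bla HEK 293T cells were plated overnight at 37 C, then given compounds in DMSO plus TGF-beta1 (added as 0.25 ng/mL solution) for 5 hr. After the bla read, CellTiter-Glo was added to the same wells and luminescence read after 30 min at room temperature.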

Experiment [11] in a line: qHTS assay to identify small molecule agonists of the TGF-beta/Smad signaling pathway - cell viability counter screen (AID 1346829). Note: top concentration of the series differs between compounds; nearly all actives have a fitted effect of over 45% in size. In outline:
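SBE-bla HEK 293T cells plated overnight, compound exposure 5 hr at 37 C. Viability read in the same wells by CellTiter-Glo luminescence after 30 min at room temperature, following the beta-lactamase read.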

Experiment [12] deals with Thyrotropin-releasing hormone receptor (Homo sapiens) (UniProt P34981). Nature of the experiment: qHTS assay to identify small molecule antagonists of the thyrotropin-releasing hormone receptor (TRHR) signaling pathway (AID 1346877; active = well fitted inhibition curve with a large enough effect in the repeat runs, not every such curve was filed as active; note: series mostly up to about 51 µM). In outline: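 Following an 18 h incubation at 37 °C and a 2 h calcium dye load, TRHR-HEK293 cells were exposed to compound (5 min, room temperature) and challenged with TRH, 1 nM final.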
Chain of Thyrotropin-releasing hormone receptor (Homo sapiens) (P34981 whole entry, looked up): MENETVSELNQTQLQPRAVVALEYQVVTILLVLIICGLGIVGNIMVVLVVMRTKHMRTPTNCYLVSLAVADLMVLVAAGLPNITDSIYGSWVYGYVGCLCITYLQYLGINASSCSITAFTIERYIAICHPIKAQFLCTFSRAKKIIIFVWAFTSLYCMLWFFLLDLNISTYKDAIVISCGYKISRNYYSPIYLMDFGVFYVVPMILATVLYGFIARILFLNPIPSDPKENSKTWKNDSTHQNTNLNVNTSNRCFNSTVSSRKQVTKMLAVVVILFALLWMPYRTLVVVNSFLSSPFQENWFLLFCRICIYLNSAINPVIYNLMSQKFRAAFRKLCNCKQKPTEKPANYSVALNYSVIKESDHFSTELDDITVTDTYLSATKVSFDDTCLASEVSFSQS

Experiment [13] can be described thus: qHTS assay to identify small molecule agonists of the estrogen receptor beta (ER-beta) signaling pathway - cell viability counter screen (AID 1259380). Note: nearly all actives have a fitted effect of over 30% in size. In outline: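 CellTiter-Glo read, 30 min RT, same wells as bla assay; cells ER-beta-UAS-bla HEK293T; 16 hr compound, 37C; medium 2% charcoal-stripped FBS.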
The target of experiment [14] is Progesterone receptor (Homo sapiens) (UniProt P06401). Nature of the experiment: qHTS assay to identify small molecule antagonists of the progesterone receptor (PR) signaling pathway (AID 1346795; active = well fitted inhibition curve with a large enough effect in the signal ratio in the repeat runs, not every such curve was filed as active; the % refers to the signal ratio). In outline: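 Fluorescence intensity measured 2 hr after adding beta-lactamase FRET substrate to PR-UAS-bla HEK293T cells that had been co-treated 16 hr with compound and 1 nM R5020 (final concentration) in 2% charcoal-stripped FBS.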
Chain of Progesterone receptor (Homo sapiens) (P06401 whole entry, looked up): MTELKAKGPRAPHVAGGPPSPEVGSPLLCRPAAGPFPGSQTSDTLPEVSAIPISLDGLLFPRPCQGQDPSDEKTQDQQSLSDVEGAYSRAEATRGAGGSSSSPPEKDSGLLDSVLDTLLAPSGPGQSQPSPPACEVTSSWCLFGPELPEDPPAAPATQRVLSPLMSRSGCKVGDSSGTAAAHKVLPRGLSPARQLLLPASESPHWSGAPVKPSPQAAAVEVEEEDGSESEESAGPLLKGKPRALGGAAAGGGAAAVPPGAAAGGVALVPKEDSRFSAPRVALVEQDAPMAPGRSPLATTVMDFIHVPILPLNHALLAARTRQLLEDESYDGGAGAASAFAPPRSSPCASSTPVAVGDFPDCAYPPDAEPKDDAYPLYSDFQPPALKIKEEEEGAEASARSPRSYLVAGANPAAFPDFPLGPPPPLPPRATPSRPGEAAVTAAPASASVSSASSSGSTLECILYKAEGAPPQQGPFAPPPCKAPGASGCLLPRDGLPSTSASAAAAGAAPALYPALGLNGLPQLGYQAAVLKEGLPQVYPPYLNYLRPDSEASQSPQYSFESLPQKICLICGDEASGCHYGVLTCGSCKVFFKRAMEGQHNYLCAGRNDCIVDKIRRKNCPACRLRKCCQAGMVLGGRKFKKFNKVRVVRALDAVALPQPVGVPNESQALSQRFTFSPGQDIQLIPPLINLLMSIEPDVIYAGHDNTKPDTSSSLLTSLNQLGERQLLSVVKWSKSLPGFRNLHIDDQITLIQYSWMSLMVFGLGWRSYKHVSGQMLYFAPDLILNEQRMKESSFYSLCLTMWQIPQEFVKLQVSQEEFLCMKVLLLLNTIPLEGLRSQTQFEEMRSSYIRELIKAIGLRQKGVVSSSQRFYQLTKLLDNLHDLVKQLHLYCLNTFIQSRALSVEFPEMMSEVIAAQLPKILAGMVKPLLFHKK

A short description of experiment [15]: qHTS assay to identify small molecule agonists of the progesterone receptor (PR) signaling pathway - cell viability counter screen (AID 1346799; calls by dose curve; note: nearly all actives have a fitted effect of over 45% in size). The gist of the method: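 In parallel with the beta-lactamase readout, cytotoxicity toward PR-UAS-bla HEK293T cells was measured by CellTiter-Glo luminescence following 16 hr compound incubation in 2% charcoal-stripped FBS medium.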

Experiment [16] has as its target Estrogen receptor beta (Homo sapiens) (UniProt Q92731). Nature of the experiment: qHTS assay to identify small molecule antagonists of the estrogen receptor beta (ER-beta) signaling pathway (AID 1259378; active = well fitted inhibition curve with a large enough effect in the signal ratio in the repeat runs, not every such curve was filed as active; the % refers to the signal ratio). In outline: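 ER-beta-UAS-bla HEK293T (GripTite) cells in 2% charcoal-stripped FBS medium were preincubated 6 hr at 37C, dosed with compound, then stimulated with 1 nM E2 (final) for 16 hr; beta-lactamase reporter read by B/G FRET fluorescence after 2 hr substrate loading.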

Experiment [17] in a line: qHTS assay to identify small molecule agonists of the androgen receptor (AR) signaling pathway in the presence of an antagonist - cell viability counter screen (AID 1259379).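 Note: MDA-kb2 human breast cancer cells carrying an MMTV luciferase reporter; series mostly up to about 92 µM; nearly all actives have a fitted effect of over 25% in size.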 In outline:
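Seed MDA-kb2 at 3,000 cells/well; incubate 5 hr, 37C, 0% CO2. Add nilutamide to 3.0uM final, then pin compounds at 15 concentrations. Incubate 16 hr. Add CellTiter-Fluor at 15 hr, read fluorescence after 1 hr.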

Experiment [18] is described as follows: qHTS assay to identify small molecule agonists of the TGF-beta/Smad signaling pathway (AID 1346859; active = well fitted activation curve with a large enough effect in the signal ratio in the repeat runs, not every such curve was filed as active; the % refers to the signal ratio; note: series mostly up to about 77 µM). The gist of the method: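 After overnight seeding, SBE-bla HEK 293T cells are dosed with compounds in DMSO and kept 5 hr at 37 C, 5% CO2. LiveBLAzer-type FRET substrate is then applied for 2 hr at room temperature.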
The target in experiment [19] is Estrogen receptor beta (Homo sapiens) (UniProt Q92731). Nature of the experiment: qHTS assay to identify small molecule agonists of the estrogen receptor beta (ER-beta) signaling pathway (AID 1259377; active = well fitted activation curve with a large enough effect in the signal ratio in the repeat runs, not every such curve was filed as active; the % refers to the signal ratio). The gist of the method:
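qHTS in ER-beta-UAS-bla HEK293T cells: 6 hr settling, then 16 hr compound at 37C, then LiveBLAzer substrate 2 h at RT before fluorescence reading.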

Chain of Estrogen receptor (Homo sapiens) (P03372 whole entry, looked up): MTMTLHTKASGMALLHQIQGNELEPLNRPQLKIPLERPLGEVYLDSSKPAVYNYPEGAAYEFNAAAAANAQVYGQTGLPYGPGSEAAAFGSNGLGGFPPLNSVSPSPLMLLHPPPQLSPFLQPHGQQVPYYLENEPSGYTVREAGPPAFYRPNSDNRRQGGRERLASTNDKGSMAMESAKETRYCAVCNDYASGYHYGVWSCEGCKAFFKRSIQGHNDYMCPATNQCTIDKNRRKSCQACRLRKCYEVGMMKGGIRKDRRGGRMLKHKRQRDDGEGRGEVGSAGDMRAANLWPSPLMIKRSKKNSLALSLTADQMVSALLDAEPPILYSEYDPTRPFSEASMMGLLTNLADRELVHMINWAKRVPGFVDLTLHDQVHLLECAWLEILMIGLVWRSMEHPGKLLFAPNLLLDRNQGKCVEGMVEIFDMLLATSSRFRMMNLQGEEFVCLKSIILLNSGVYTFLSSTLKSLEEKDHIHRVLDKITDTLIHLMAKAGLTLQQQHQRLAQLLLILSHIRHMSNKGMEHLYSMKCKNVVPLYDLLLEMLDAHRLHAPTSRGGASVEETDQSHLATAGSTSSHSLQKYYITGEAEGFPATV
Chain of Thyrotropin receptor (Homo sapiens) (P16473 whole entry, looked up): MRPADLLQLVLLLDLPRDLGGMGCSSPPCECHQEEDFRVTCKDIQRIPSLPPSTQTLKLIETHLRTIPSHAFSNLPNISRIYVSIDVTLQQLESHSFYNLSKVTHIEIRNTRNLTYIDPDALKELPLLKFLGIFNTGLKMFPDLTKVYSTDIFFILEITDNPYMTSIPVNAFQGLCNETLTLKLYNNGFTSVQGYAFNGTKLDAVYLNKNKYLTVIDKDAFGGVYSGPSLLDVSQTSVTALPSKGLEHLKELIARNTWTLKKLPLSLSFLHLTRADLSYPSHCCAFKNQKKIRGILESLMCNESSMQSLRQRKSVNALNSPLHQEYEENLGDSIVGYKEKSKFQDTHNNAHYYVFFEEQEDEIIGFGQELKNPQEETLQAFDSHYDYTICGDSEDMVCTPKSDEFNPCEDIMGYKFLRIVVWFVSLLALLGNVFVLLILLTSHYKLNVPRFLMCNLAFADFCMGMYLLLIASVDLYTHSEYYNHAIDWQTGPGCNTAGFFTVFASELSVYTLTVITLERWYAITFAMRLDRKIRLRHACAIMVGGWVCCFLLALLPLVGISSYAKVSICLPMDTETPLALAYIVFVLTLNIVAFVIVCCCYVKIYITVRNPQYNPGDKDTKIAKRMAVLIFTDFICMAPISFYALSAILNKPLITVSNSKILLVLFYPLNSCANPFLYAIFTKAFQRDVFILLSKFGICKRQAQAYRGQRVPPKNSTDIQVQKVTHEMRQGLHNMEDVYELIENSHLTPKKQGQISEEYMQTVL
Chain of Estrogen receptor beta (Homo sapiens) (Q92731 whole entry, looked up): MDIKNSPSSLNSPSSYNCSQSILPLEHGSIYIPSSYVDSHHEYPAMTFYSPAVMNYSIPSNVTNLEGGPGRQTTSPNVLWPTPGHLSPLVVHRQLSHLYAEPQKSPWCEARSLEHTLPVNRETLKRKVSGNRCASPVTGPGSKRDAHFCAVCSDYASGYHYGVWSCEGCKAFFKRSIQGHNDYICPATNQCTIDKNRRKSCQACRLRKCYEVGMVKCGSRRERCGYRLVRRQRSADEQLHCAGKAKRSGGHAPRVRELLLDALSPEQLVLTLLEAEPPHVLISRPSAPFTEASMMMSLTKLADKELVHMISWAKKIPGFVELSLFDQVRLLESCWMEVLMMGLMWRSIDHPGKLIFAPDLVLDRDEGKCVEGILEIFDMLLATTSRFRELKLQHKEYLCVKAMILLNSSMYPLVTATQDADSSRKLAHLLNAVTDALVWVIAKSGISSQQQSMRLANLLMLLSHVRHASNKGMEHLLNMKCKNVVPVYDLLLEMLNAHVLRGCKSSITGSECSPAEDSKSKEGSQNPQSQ

As for `COc1ccc2c(c1)C(=O)N(CCc1ccc(S(=O)(=O)NC(=O)NC3CCCCC3)cc1)C(=O)C2(C)C`, the outcome in experiment [1], in experiment [3], in [4], in experiment [5], in experiment [6] and in experiment [10] was inactive. In addition, the result in experiment [11] and in experiment [12] was inactive. Besides, the Potency in [2] is 21.1 µM (active); in experiment [8], 5.96 µM (active). Further, the Potency result in [7] and in experiment [9] was “inactive” in each case.

`Cc1cccc(C)c1OCC(C)N` (configuration not stated): the call in experiment [1], in [3], in experiment [4], in experiment [5], in experiment [6] and in [10] was inactive. The call in [11] and in experiment [12] was inactive. The Potency entry in [13], in experiment [7], in experiment [8], in experiment [14], in [9] and in experiment [15] was “inactive” throughout.

Consider `C[C@H](N)[C@H](O)c1cccc(O)c1`, for which the molecule was classed as inactive in experiment [1], in [16], in [3], in [4], in experiment [5] and in [6]. The result in experiment [10], in experiment [11], in experiment [18] and in [12] was inactive. Further, the Potency entry in experiment [17], in experiment [13], in experiment [8], in experiment [14], in [9] and in experiment [15] was “inactive” in each case.

For `OCCCCC(O)CO` (configuration not stated), the result in experiment [1], in experiment [16], in experiment [5], in experiment [6], in experiment [10] and in experiment [11] was inactive. The molecule was called inactive in experiment [18] and in experiment [12]. For the same molecule, the Potency entry in experiment [19], in experiment [13], in [7], in [8], in experiment [14] and in experiment [9] was “inactive” each time.

Regarding `Cc1ccc(S(=O)(=O)O)c(C)c1`, the molecule was called inactive in experiment [1], in experiment [3], in experiment [4], in experiment [5], in [6] and in experiment [10]. In addition, the molecule was called inactive in experiment [11], in experiment [18] and in experiment [12]. Besides, the Potency result in experiment [13], in experiment [8], in experiment [14] and in experiment [9] was “inactive” each time.

For `O=C(O)C(=O)Cc1ccccc1`, the outcome in experiment [1], in experiment [16], in [3], in [4], in [5] and in [10] was inactive. Moreover, the call in experiment [11], in [18] and in experiment [12] was inactive. Besides, the Potency entry in experiment [13], in experiment [2], in experiment [8], in [14], in [9] and in experiment [15] was “inactive” each time.

As for `COP(=O)(OC)OC(c1ccc(Cl)cc1)P(=O)(OC)OC` (configuration not stated), the call in experiment [1], in experiment [3], in [4], in experiment [5], in experiment [6] and in experiment [10] was inactive. In addition, the call in experiment [11] and in experiment [12] was inactive. Moreover, the Potency entry in experiment [17], in experiment [13], in [7], in [8], in experiment [14] and in experiment [9] was “inactive” each time. For the same molecule, the Potency result in experiment [15] is “inactive”.

On to `O=C(O)Cc1cn(-c2ccccc2)nc1-c1ccc(Cl)cc1`, for which the molecule was called inactive in [1], in [3], in experiment [4], in [5], in experiment [6] and in experiment [10]. Moreover, the molecule was called inactive in experiment [11] and in experiment [12]. In addition, the Potency result in [17], in experiment [7], in experiment [8], in experiment [14], in [9] and in experiment [15] was “inactive” in each case.

Turning to `Cc1ccc2c(c1)OCC(=O)CO2`, the molecule was called inactive in [1], in [16], in [3], in experiment [4], in experiment [5] and in [10]. Besides, the call in [11] and in experiment [12] was inactive. Besides, the Potency result in [13], in experiment [7], in experiment [8], in experiment [14], in experiment [9] and in experiment [15] was “inactive” each time.
